Compound activity deposited in PubChem BioAssay by Broad Institute.
Shown is part of a subset that was picked to be rich in hits.
IDE exosite FP: displaces the probe from the exo-site of human IDE. z-score at 20 µM. 17,000 compounds, 6.3% hits. purified IDE, FL-6b probe fluorescence polarization; active compounds read low. P14735;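 active = z-score of -3 or lower, meaning strong loss of probe binding signal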;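 note: His-tagged human IDE residues 42-1019 made in E. coli with 30 nM FL-6b probe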
* hit, by the source's call; ! = not confirmed by another sample.

SMILES	IDE exosite FP
CCC(=O)N1CC(=O)N2[C@H](CO)[C@@H](c3ccc(-c4ccccc4F)cc3)[C@H]2C1	0.87
C/C=C/c1ccc(C2[C@@H]3CN(S(=O)(=O)c4ccccc4)C[C@H]2N3)cc1 (stereo partly drawn)	0.064
O=C(c1ccc(F)cc1)N1CC(=O)N2[C@H](CO)[C@@H](c3ccc(C#CC4CCCCC4)cc3)[C@H]2C1	4.1
Cc1ccccc1S(=O)(=O)N1CC(=O)N2[C@@H](CO)[C@@H](c3ccc(C#CCN(C)C)cc3)[C@@H]2C1	4.1
OC[C@H]1N[C@@H](CNCC2CCC2)[C@@H]1c1ccc(C2=CCCCC2)cc1	-0.19
COc1ccccc1-c1ccc([C@H]2[C@@H](CO)N3CCCCN(Cc4ccncc4)C[C@H]23)cc1	-8.9*
OC[C@@H]1[C@H](c2ccc(-c3cccc(F)c3)cc2)[C@H]2CN(Cc3cncnc3)CCCCN12	-0.54
CC(=O)N1[C@H](CO)[C@H](c2ccc(-c3cccnc3)cc2)[C@@H]1CNC(=O)C1CC1	0.098
O=C(CN1CCOCC1)N1CC(=O)N2[C@H](CO)[C@H](c3ccc(/C=C/c4ccccc4)cc3)[C@@H]2C1	-8.7*
CCCC#Cc1ccc([C@@H]2[C@@H](CO)N3C(=O)CN(C(=O)Cc4cccnc4)C[C@H]23)cc1	2.3
O=C(NC1CCCC1)N1CC(=O)N2[C@H](C1)[C@H](c1ccc(-c3ccc(F)cc3)cc1)[C@@H]2CO	2.1
COCC(=O)N1CCCCN2[C@H](C1)[C@H](c1ccc(C#Cc3ccc(OC)cc3)cc1)[C@@H]2CO	1.8
Cc1ccccc1-c1ccc([C@@H]2[C@@H](CO)N3C(=O)CN(C(=O)Nc4ccc(F)cc4)C[C@H]23)cc1	-1.4
CO[C@H]1CN(C)C(=O)c2cc(NC(=O)c3cnccn3)ccc2OC[C@@H](C)NC[C@@H]1C	2
Cc1ccccc1-c1ccc([C@H]2[C@H]3CN(C(=O)NC4CCCC4)CC(=O)N3[C@H]2CO)cc1	-12*
Cc1ccccc1-c1ccc([C@@H]2[C@H](CO)N3C(=O)CN(C(=O)c4ccncc4)C[C@@H]23)cc1	-5.3*
CO[C@@H]1CN(C)C(=O)c2ccc(NC(C)=O)cc2OC[C@H](C)N(C(=O)c2cnccn2)C[C@H]1C	0.59
COCC(=O)N1[C@H](C#N)[C@@H](c2ccccc2-c2cccc(OC)c2)[C@@H]1CO	1.8
O=C(Nc1ccc2c(c1)OCO2)N1[C@@H]2CNC[C@H]1C2c1ccc(-c2ccncc2)cc1 (stereo partly drawn)	-3.2*!
O=C(NC1CCCC1)N1CC(=O)N2[C@H](CO)[C@H](c3ccc(-c4cccnc4)cc3)[C@H]2C1	-3
Cc1ccccc1-c1ccc([C@H]2[C@@H](CO)N3CCCCN(S(=O)(=O)c4cn(C)cn4)C[C@H]23)cc1	-17*
COc1cccc(S(=O)(=O)N2C[C@@H](O)COC[C@@H]3O[C@H](CC(=O)NCCCN4CCOCC4)CC[C@H]32)c1	0.45
OC[C@H]1[C@@H](c2ccc(-c3ccccc3F)cc2)[C@H]2CN(Cc3ccncc3)CCCCN21	-2.3
COCC(=O)N1[C@@H]2c3cccc(=O)n3C[C@@H]2[C@@H](CO)[C@@H]1C(=O)NCc1ccccc1	0.14
CN1CCN(C(=O)C[C@@H]2CC[C@@H]3[C@@H](COc4ccc(NC(=O)c5cccs5)cc4C(=O)N3C)O2)CC1	-0.83
SMILES	IDE exosite FP
O=C(Nc1cccc(F)c1)N1CCCCN2[C@H](C1)[C@H](c1ccc(-c3ccccc3F)cc1)[C@@H]2CO	2.5
CC(=O)N1CC(=O)N2[C@H](C1)[C@@H](c1ccc(-c3ccc(C#N)cc3)cc1)[C@@H]2CO	5.2
CCC(=O)N1CCCCN2[C@H](CO)[C@@H](c3ccc(C#Cc4ccccc4F)cc3)[C@@H]2C1	-5.8*
COc1ccc(-c2ccc([C@H]3[C@H](CO)N[C@@H]3C#N)cc2)cc1	1.6
CCS(=O)(=O)N1CC(=O)N2[C@H](CO)[C@@H](c3ccc(-c4ccccc4C)cc3)[C@H]2C1	-0.81
CCCNC(=O)N1[C@H](CNC(=O)c2ccc(F)cc2)[C@@H](c2ccccc2)[C@@H]1CO	4.8
O=C(c1ccc2c(c1)OCO2)N1CC(=O)N2[C@@H](CO)[C@H](c3ccc(C#Cc4ccccc4)cc3)[C@@H]2C1	-4.3*
O=C(c1ccncc1)N1CC(=O)N2[C@H](CO)[C@H](c3ccc(-c4ccccc4)cc3)[C@H]2C1	-2.9
COc1ccc(S(=O)(=O)N2CCCCN3[C@H](CO)[C@H](c4ccc(C5=CCCC5)cc4)[C@@H]3C2)cc1	2.3
CCCNC(=O)N1CC2(CCN(C(=O)C3CCOCC3)CC2)c2c([nH]c3cc(OC)ccc23)[C@@H]1CO	-0.67
CN(C)C(=O)c1cccc(-c2ccc([C@@H]3[C@@H](CO)N4C(=O)CN(C(=O)C5CC5)C[C@H]34)cc2)c1	2.2
C/C=C/c1ccc([C@@H]2[C@@H](CO)N3C(=O)CN(C(=O)Cc4cccnc4)C[C@@H]23)cc1	3.2
